# Rab9 promoter act = qHTS Assay for Rab9 Promoter Activators; Huh7 Rab9 promoter-luciferase reporter, luminescence, 24 h; Potency, µM (series often up to 9.22 µM), for inactives: at the highest dose activation, negative = inhibition, actives largely listed as activators; hit rate 2.8% among 320,000; further: % of control where 0% means no effect; nearly all actives have a fitted effect of over 60% in size
#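 Cell-based reporter: Huh7 stable for Rab9 promoter-driven luciferase, plated in reduced-serum medium with 10% FBS at 1500 cells/well, compound-treated 24 h at 37 °C, luminescence read after 10 min reagent.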
# FLuc modulator = qHTS profiling assay for firefly luciferase inhibitor/activator using purifed enzyme and Km concentrations of substrates (counterscreen for miR-21 project); Potency, µM (highest dose often 57.5 µM), inactives show at the highest dose activity change, negative = inhibition, hits mostly inhibitors; purified FLuc, Km substrates, luminescence inhibition; Luciferin 4-monooxygenase (Photinus pyralis), P08659; hit rate 6.9% among 360,000;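 further: plate controls were vehicle for no effect and reference inhibitor for full effect; nearly all actives have a fitted effect of over 55% in size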
# Target sequence (P08659 whole entry, looked up): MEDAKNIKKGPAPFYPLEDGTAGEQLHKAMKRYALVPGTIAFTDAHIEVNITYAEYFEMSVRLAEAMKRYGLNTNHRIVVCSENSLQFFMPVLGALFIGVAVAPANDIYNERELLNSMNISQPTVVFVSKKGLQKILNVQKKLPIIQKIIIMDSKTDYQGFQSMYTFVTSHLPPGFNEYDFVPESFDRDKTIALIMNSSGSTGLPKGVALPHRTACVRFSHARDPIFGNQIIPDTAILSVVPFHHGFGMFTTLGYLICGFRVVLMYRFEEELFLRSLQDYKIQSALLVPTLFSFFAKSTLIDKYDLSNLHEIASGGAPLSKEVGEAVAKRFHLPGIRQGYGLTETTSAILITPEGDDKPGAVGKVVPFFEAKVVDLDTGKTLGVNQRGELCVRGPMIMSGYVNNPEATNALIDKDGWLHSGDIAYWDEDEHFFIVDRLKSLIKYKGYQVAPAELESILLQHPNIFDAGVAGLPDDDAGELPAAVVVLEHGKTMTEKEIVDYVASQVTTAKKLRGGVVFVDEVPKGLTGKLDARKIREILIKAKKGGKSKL
#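 Purified P. pyralis luciferase (10nM final) with 10uM D-luciferin and 10uM ATP (Km levels) in 50mM Tris acetate pH 7.5, 10mM Mg acetate, 0.01% Tween-20, 0.05% BSA; qHTS 6-point titration, ~60 µM downward; luminescence read.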
# NPC1 prom act = qHTS Assay for NPC1 Promoter Activators; Potency, µM (top dose mostly 9.22 µM), for the others: at the top dose activation, usual class: activators; AID 485313, 2010; Huh7 NPC1 promoter luciferase reporter, 24 h; hit rate 2.4% among 320,000; further: % of control where 0% means no effect; nearly all actives have a fitted effect of over 60% in size
#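 Huh7 cells stably carrying NPC1 promoter–luciferase, plated in Opti-MEM with 10% FBS for 2 h, were exposed to compound in DMSO for 24 h at 37 °C; luciferase reagent was added for 10 min and luminescence read.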
# SMN2 splice up = qHTS Assay for Enhancers of SMN2 Splice Variant Expression; Potency, µM (top dose mostly 46.1 µM), without a hit: top-dose activity change, positive = activation, hits mostly activators; HEK293 SMN2-luciferase splicing reporter, luminescence, 30-36 h; AID 1458, 2008; hit rate 2.8% among 210,000; further: % of control where 0% means no effect; nearly all actives have a fitted effect of over 55% in size
#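 qHTS luciferase splicing reporter: luminescence rises when SMN2 exon 7 is included in transfected HEK293 cells. Compound exposure lasted 30-36 h at 37C, with 4.5 mM final sodium butyrate as control, followed by a ONE-Glo read.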
# uPA generation = qHTS for Inhibitors of Cell Surface uPA Generation | cell surface uPA generation assay, qHTS | Potency, µM (doses to about 38.3 µM), for the others: top-dose activity change, negative = inhibition, hits mostly inhibitors | AID 540303, 2011 | hit rate 0.31% among 330,000; active means well fitted inhibition curve with a large enough effect; inconclusive means small, poorly fitted or top-dose-only effect; inactive means no such curve, though single readings can be large or run the other way; tested in mouse RAW 264.7 cells; further: on the % scale 0 is the no-effect control and ±100 the full control effect; nearly all actives have a fitted effect of over 55% in size
# ELG1 genotoxic = qHTS screen for small molecules that induce genotoxicity in human embryonic kidney (HEK293T) cells expressing luciferase-tagged ELG1. HEK293T ELG1-luciferase reporter, luminescence, 16 h. Potency, µM (titrated, usually from 46 µM), inactives show top-dose activity change, positive = activation, hits mostly activators. hit rate 1.3% among 330,000. AID 504466, 2011; further: % of control where 0% means no effect; nearly all actives have a fitted effect of over 60% in size
#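 Luminescence read-out: rising ELG1-luciferase signal, reflecting elevated ELG1 protein under genetic stress, flags genotoxic compounds. Cells were treated for 16 hr at 37 °C before ONE-Glo detection.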
# Numbers without * were called inactive; ? = inconclusive; . = no result shown; [ ] = another dose, or the depositor's remark. An excerpt weighted towards active compounds, which were near 7.3% of everything screened. Unless noted, the call rests on the fitted dose curve; in most records, active means well fitted curve in the direction sought with a large enough effect; inconclusive means small, poorly fitted or top-dose-only effect, or another doubt; inactive means no such curve, though single readings can be large; an effect the other way counts as inactive or inconclusive. Potency means the concentration at half of the fitted maximal effect.
SMILES,Rab9 promoter act,FLuc modulator,NPC1 prom act,SMN2 splice up,uPA generation,ELG1 genotoxic
CSCC[C@H](NC(=O)Nc1cccc(Br)c1)C(=O)O,2%,-1%,0%,.,2%,-3%
Cc1ccc(-n2c(C)cc(C(=O)NS(=O)(=O)c3ccc(C)cc3)c2C)cc1,-5%,2%,0%,20%,-3%,1%
COc1ccc(C(=O)NCCNc2ccccc2[N+](=O)[O-])cc1,0.63µM*,4.8µM*,1.6µM*,11µM*,?,12µM*
O=C(N/N=C/c1ccc(OC(=O)c2ccco2)cc1)c1ccccn1,1.8µM*,2.7µM*,2.8µM*,.,-6%,?
Fc1ccc(C2=NNC(=NCc3ccccc3)SC2)cc1F,?,?,?,?,-1%,13%
O=C(N/N=C/c1cc(Cl)cc([N+](=O)[O-])c1O)c1ccc2c(c1)OCO2,-4%,11µM*,-15%,.,?,19%
O=C1CCC(C(=O)N2CCCCO2)CN1CCc1ccccc1 (configuration not stated),?,17µM*,?,.,1%,?
Cc1cc(C(=O)COC(=O)C2=NN(c3ccccc3)C(=O)CC2)c(C)n1CC(F)(F)F,1%,-16%,-2%,-1%,3%,3%
Cc1oc(/N=C/c2cccc3ccccc23)c(C#N)c1C,1%,-8%,0%,0%,.,-2%
Cc1cc(C(=O)COC(=O)c2ccc(O)cc2)c(C)n1-c1ccccc1F,?,2.4µM*,?,21%,5%,?
CCCCn1c(-c2ccccc2)cnc1SCC(=O)NCCc1ccc(OC)c(OC)c1,2%,17µM*,-2%,28%,-7%,4%
COc1ccc(-n2c(=O)c3c(c4cc(OC)ccc4n3C)n(C)c2=O)cc1,.,-5%,.,.,.,.
O=C(NCc1ccc2c(c1)CCN2C(=O)c1ccc(F)cc1)c1ccco1,.,-12%,.,.,.,.
CCCC(=O)N/C(N)=N/c1nc2ccccc2o1,0.71µM*,6.7µM*,0.89µM*,.,-3%,?
Cc1csc2nc(-c3cccc(NC(=O)c4c(F)cccc4F)c3)cn12,.,21µM*,.,.,.,.
Cc1cccc(N2CC(C)Cn3c2nc2c3c(=O)n(CC(=O)O)c(=O)n2C)c1 (configuration not stated),.,-8%,.,-5%,.,.
CNC(=O)c1c(NC(=O)C2=COCCO2)sc2c1CCCC2,5%,17µM*,2%,.,-5%,17%
O=C(O)COc1ccccc1/C=N/NC(=O)c1ccc2c(c1)OCCO2,0%,1.5µM*,0%,.,?,3%
COc1cc(OC)cc(C(=O)NCCc2csc(-c3ccc(C(F)(F)F)cc3)n2)c1,.,-12%,.,.,.,.
COc1ccc(CCNc2nc(SCc3ccc(F)cc3)nc3ccccc23)cc1OC,.,0%,.,.,.,.
O=C(O)CCC(=O)Nc1cccc(-c2csc(-c3ccccc3)n2)c1,-7%,7.6µM*,-13%,-14%,-6%,-2%
CCN(CC(=O)Nc1ccc(NC(C)=O)cc1)C(=O)/C=C/c1cn(-c2ccccc2)nc1-c1cccs1,?,17µM*,-1%,.,11%,-21%
Cc1nc(SCC(=O)Nc2ccc(OCc3ccccc3)cc2)n[nH]1,?,12µM*,27%,.,?,15%
COCCN=C1NN=C(c2ccc(NC(C)=O)cc2)CS1,12%,-14%,4%,11%,3%,-6%
CCC(C)NC(=O)CN1C(=O)c2cccnc2Oc2ccc(C)cc21 (configuration not stated),.,-1%,.,.,.,.
SMILES,Rab9 promoter act,FLuc modulator,NPC1 prom act,SMN2 splice up,uPA generation,ELG1 genotoxic
COc1cc(Cl)c(C)cc1NC(=O)c1cc2ccc3cccnc3c2[nH]1,.,-7%,.,.,.,.
Cn1ncc2c(Nc3ccc(Cl)c(Cl)c3)ncnc21,14%,?,7%,.,-17%,2%[9.26 µM]
O=C(Cc1cccc2ccccc12)Nc1nc2ccccc2[nH]1,-3%,-2%,0%,-2%,.,1%
Cc1sc2c(c1C)C(=O)NC(c1cccc(O)c1)N2 (configuration not stated),8%,15µM*,0%,?,.,3%
CC(=O)c1cccc(N=Cc2c(O)ccc3ccccc23)c1,4%,?,-1%,.,-5%,0%
CC(C)c1cnc2c(c1SCC(=O)NCc1ccccc1Cl)c(=O)n(C)c(=O)n2C,.,-3%,.,.,.,.
CCC(C)NC(=O)Cn1c(=O)c2cccn2c2ccc(F)cc21 (configuration not stated),.,-2%,.,.,.,.
COc1ccccc1N1CCN(c2nc3ccc(C)cc3n3nnnc23)CC1,.,-3%,.,.,.,.
CCOc1ccc(C(=O)C(C)OC(=O)Cn2c(C)csc2=O)cc1 (configuration not stated),-5%,-2%,2%,.,-1%,-2%
COc1ccc(NC(=S)N2CCC(c3ccccc3)C2)cc1 (configuration not stated),2µM*,6.7µM*,2.5µM*,.,-28%,9.2µM*
CCOC(=O)CNC(=O)CSc1nnc(NC(=O)c2ccc(C)cc2)s1,0.56µM*,0.6µM*,1.8µM*,5µM*,-15%,?
CN(C)c1ccc(/C=N/N=C/c2ccccc2O)cc1,0.56µM*,0.3µM*,0.45µM*,-44%,4%,?
Cc1csc(SCC(=O)c2cc(C)n(Cc3cccs3)c2C)n1,0.32µM*,0.17µM*,?,-62%,-16%,?
Cc1cccnc1NC(=O)c1ccc(S(=O)(=O)N2CCCCCC2)cc1,5%,0%,2%,.,-4%,-1%
Cc1cc(/C=C2\SC(=O)N(C)C2=O)c(C)n1-c1ccc(O)cc1,0.2µM*,0.48µM*,0.45µM*,.,-23%,0.65µM*
Cc1ccc2nc(C)cc(N/N=C/c3cccc(O)c3)c2c1,-1%,0%,-1%,.,1%,-2%
COc1ccc(NC(=O)c2nn(C)c3c2CS(=O)(=O)c2ccccc2-3)cc1Cl,.,-14%,.,.,.,.
CS(=O)(=O)c1ccc2nc(NC(=O)C3COc4ccccc4O3)sc2c1 (configuration not stated),22%,11µM*,26%,.,5%,6%
CCOC(=O)c1cnc2nc(NCc3ccc(OCC)cc3)[nH]n2c1=O,.,?,.,8%,.,.
CCCOC(=O)c1ccc(NC(=O)c2cnccn2)cc1,?,?,?,-5%,3%,19%
Cc1c(N=Cc2nc3ccccc3n2C)c(=O)n(-c2ccccc2)n1C,5%,1.5µM*,0%,1%,0%,?
CCOC(=O)c1sc(=NC(=O)c2ccc(Cl)s2)n(C)c1C,?,0.67µM*,?,7.9µM*,6%,1.2µM*
COc1ccccc1NC(=O)C(=O)N/N=C/c1cccs1,?,9.5µM*,26%,10%[1.84 µM],-3%,?

# Screens from PubChem.
